± gives the standard deviation of the averaged measurements. Whole data set: some 25,000 sequences, median “ln(normalized median fluorescence intensity)” near 10, cut for the highest 2% near 12. This is one part of a sample in which the highest values are shown more often than they occur.
tested on: PfAP2-G AP2 domain (GST-tagged); experiment: gcPBM binding intensity (ln(normalized median fluorescence intensity)); higher = stronger DNA binding
In short: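 Binding of GST-tagged P. falciparum DNA-binding domains, expressed in E. coli and used at about 25 μg on average, was carried out for 1 h in 1× PBS containing 1% milk, 0.2 mg/ml BSA, 0.5% salmon testes DNA and 0.03% Triton X-100. The target was an Agilent 4 × 180k array of primer-extended double-stranded 36-bp intergenic genomic probes plus negative controls, read with Alexa488 anti-GST antibody at 488 nm. Binding intensity is the highest Masliner-normalised natural-log median intensity across replicate spots of either probe orientation.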

Sequence	gcPBM binding intensity (ln)
TATGATATAATTATGTGTACACAATTTTTTTTTTTT [XGTACX_site1084]	11.6 ± 0.8
TTTTCATTTTTTTTTTTTTTTTTTTTTCTTTTTTTT [CACACA_negctrl_site1312]	9.52 ± 0.099
AGAAAATTAAAAAGAACACACAAATATATATATAAT [CACACA_site5896]	10.045 ± 0.007
AAAGAATTTAAATATTGTACGCAATATATAAAAAAA [XGTACX_site7616]	11.5 ± 0.92
ATATGGAATAATACGCGTACACACATATATATATTA [XGTACX_site307]	11.7 ± 1
TAAAAGTATATATATACACACATAAATATATATGTA [CACACA_site663]	9.86 ± 0.14
TATATTTATATAATATGTACATATTTTTTAATATTT [XGTACX_site3834]	11.2 ± 0.72
TTTCCTGGTCAAGGGGTTACGGTTACGTCCTCTTGC [CACACA_negctrl_site856]	10.7 ± 0.49
CGCATACACGGACACACACACACATATATATATATA [CACACA_site4520]	11.3 ± 0.7
ATAAACATCGGTAGTACACACATTCATGTACTTGAT [CACACA_site3037]	11.8 ± 1
ATAATAAACATATATGTACACACATATACATATATA [CACACA_site8924]	11.3 ± 0.94
AACTGTAATTTTATACGTACATAAATAATATTATAT [XGTACX_site4277]	11.7 ± 0.93
TTTATTTTTAAAGGCACACACATTTTTATTTTTAAA [CACACA_site2021]	10.1 ± 0.19
AAGATACACTTAATCGCACACGAAATTATATATTTA [CACACA_site3063]	10.1 ± 0.24
ATGGAAATATATACATGTACATAAATATATATATAT [XGTACX_site8391]	11.2 ± 0.61
CCGCCATTGTACCATCCACACACATATATATATGTA [CACACA_site8866]	10.9 ± 0.45
ATAAAATAAAAAAGTAGTACACACTTCACGATATTT [XGTACX_site8289]	11.5 ± 0.84
TAGTTCCTCAAAAATTTCCTTTGTCATTTTATTCAC [GTGCAC_negctrl_site20]	10.17 ± 0.085
TTATAAATATAATATTGTACAAAATTTTAACATGTC [XGTACX_site5259]	10.9 ± 0.59
TCATACATTTTCCTTGCACACATTTATAATTAATGT [CACACA_site614]	10.5 ± 0.17
TTCTAAAATTATATAGTGCAATTATATTAATTTTTC	9.785 ± 0.078
TGCCTATTTTGGATGTGTACACATATATATATTTAT [XGTACX_site6741]	11.7 ± 0.88
AGGACTAATATTTGAACACACATATAACATATACAT [CACACA_site7803]	9.95 ± 0.085

Sequence	gcPBM binding intensity (ln)
AATAAACATATATGTACACACATATACATATATATA [CACACA_site2848]	11.4 ± 1.2
AAAAATAAAATAAAATAAAATAAAAATAAAGAAAAA [CACACA_negctrl_site808]	9.39 ± 0.16
TACCTACACTTTTGGAGTACAATTAAAAAAAAAAAA [XGTACX_site1403]	11.5 ± 1.1
TTCGACGAGAGCAAGTGTACTCTTGAATAATTTATA [XGTACX_site7613]	11.3 ± 0.9
CATTATTATTAACATACACACGTGTTATATACCCCC [CACACA_site9365]	11 ± 0.61
AATTTACAAAAAAGAAAAAAAAAAAAAAAGATACTT [CACACA_negctrl_site1434]	9.65 ± 0.071
TATATAAAGCATTGTAGTACTACCAATATTTTTTTT [XGTACX_site3523]	11.6 ± 1
TATATTTCAGGGGGGAGTACAAATTTTTTTATATAA [XGTACX_site1600]	11.8 ± 0.87
TACAAAAAATTATGGAGTACATATATAATATACAAT [XGTACX_site1004]	11.5 ± 0.88
ATGTGATAGAAGTACACACACATATGTATTTATAAT [CACACA_site5075]	11.7 ± 1.1
AATCATTTATGGAAAGCATGCTAAATTAGAGTATAC [TGCATGCA_site172]	10.03 ± 0.064
TTAGTTTATTGGTACTGTACTTTTTTTTTCTCCATT [XGTACX_site8618]	11.9 ± 0.91
TATGATTCATAATAGTGTACGTAAAAATTGACTAGA [XGTACX_site5376]	11.7 ± 1
TATGTTCCGAAGGTTGTACACACATAGAAATATACA [CACACA_site9285]	11.6 ± 0.8
TTTAATAATTATTAAAGTACAAAATAAATATTGAAT [XGTACX_site7538]	11 ± 0.62
GTGTAGGCAAAAAGTTGTACGCCTAAAATCTATATA [XGTACX_site8912]	11.7 ± 1.1
TATTTTAACATTAGGTGTACATACAAAAATAAAAAT [XGTACX_site8577]	11.6 ± 0.93
ATATGTATATTTTTGATGTGCTTTTATTTGGTTATT [CACACA_negctrl_site626]	10.01 ± 0.035
AGATAAAAAAAGTACACACACACATATATATATATA [CACACA_site3072]	11.6 ± 0.93
TTTTAATGATATATGAGTACACATTGTTTTTTATAA [XGTACX_site1072]	11.6 ± 1
ACATACATACCCCCACGTACGTACCGAAACACCACC [XGTACX_site1982]	11.5 ± 0.74
ATGTATATATATATATGTACTAATTAGTAGTTTACG [XGTACX_site6272]	11.1 ± 0.71
TTTTATTTATATTATACACACAAGGAAAAAAAAAAA [CACACA_site7690]	10.2 ± 0.26

Sequence	gcPBM binding intensity (ln)
TACTGAAATAATTATTTAAACGTTTTTATATGTATT [CACACA_negctrl_site487]	9.83 ± 0.042
TATATATATTTTTGAAGTACTTATTACACTAGCATT [XGTACX_site8965]	11.2 ± 0.61
TTAAAGCTTGCATATACACACATACATAAATTCATA [CACACA_site7208]	10 ± 0.18
GCTAGTTTTTTTTGGCGTACAGTACCGGTTTACTTT [XGTACX_site2606]	11.6 ± 1
GTATAATTTAAAAAGTGTACATAAAGTTTTTATTAA [XGTACX_site1090]	11.6 ± 0.81
ATATAAAATAAATAAGTGCAGATAAATTTATGTGAC [GTGCAC_site9504]	10.25 ± 0.057
AATATGTAATAGTGTACACATATATCTGTATTTATG [CACACA_site4252]	11.6 ± 0.91
TTACATGTAAAAGGTACACACATTATGTATACAAAT [CACACA_site1117]	11.4 ± 0.88
TATTTTTAAAATATAAGTAAAAAAATAATATAAACT [TGCATGCA_negctrl_site283]	10.1 ± 0.11
ATAATAAATTATTATGTACACACATAATAGTATATA [CACACA_site8538]	11.3 ± 0.88
TTTATTTTGATTTAATGTACAAATAGTAAAACAAAA [XGTACX_site4789]	10.9 ± 0.49
ATAATTATATATATATGTACATATTATATATATATA [XGTACX_site4526]	11.2 ± 0.77
AAACGATTAATGTGTACACACATAGTTATAAACCTA [CACACA_site2110]	11.6 ± 0.91
TATAAATAAAAGTGTACACACATTAAAATCAAACGT [CACACA_site5316]	11.7 ± 0.89
AAAAAAGATATATAAACACACATATTTATATACACA [CACACA_site6866]	9.66 ± 0.16
TATAAAAATATATTTACACACTATAAATATCGAAAG [CACACA_site6896]	9.96 ± 0.18
AATAAAAAACTACAATATACAAAATTATTAAATCAA [GTGCAC_negctrl_site703]	9.56 ± 0.35
TAAGAAATAAATAGTACACACATAGACACCCACCCA [CACACA_site8429]	11.7 ± 0.8
TAATATGAAATGTGTACACACGCACCCACAAAAAAA [CACACA_site8949]	11.8 ± 0.93
AAAAAAAAATCATATTGTACGTAAAAAAAAAAAAAA [XGTACX_site476]	11.4 ± 1
TTTCATTTAGCTTTTACACACTATATATTATTGATT [CACACA_site16]	9.82 ± 0.11
GGAAGATGAAAAATAAAGCATGTGCTGTACAAACGA [CACACA_negctrl_site1625]	10.8 ± 0.37
TAAGTTATATGTACTACACACGTACACAAAATAAGA [CACACA_site9237]	11.8 ± 1

Sequence	gcPBM binding intensity (ln)
AAAAAATATACATATTGTACATTTTTTATTAACACA [XGTACX_site6415]	10.8 ± 0.49
TTCATATGGAATAAAAGTACGTATTAAAACAATTTT [XGTACX_site8742]	11.1 ± 0.59
CTTATACATAAATTTTGTACACACAAAAAAAAAAAA [XGTACX_site2665]	11.2 ± 1.1
ATTGATAAATTAACTAGTACACATATAAATATATTA [XGTACX_site2325]	11.3 ± 0.93
TATCCTAACTTTAGATGTACACAAATAAAAAAAAAA [XGTACX_site4491]	11.7 ± 0.91
ACTACTCCATTAAGTAGTACACAAAAAAAAAAAATA [XGTACX_site7031]	11.8 ± 1.1
CATAATGTAAATAAGTGTACACATATATAATACATA [XGTACX_site3108]	11.6 ± 0.9
AAAGATATTTTTATCTCACACATATAATATATATAT [CACACA_site5478]	9.84 ± 0.16
TGTTATATTTGTGCGTGTACACATTTGAAAAAATAT [XGTACX_site3796]	11.8 ± 1.1
AATACATATGGGTGTACACATTATATATATATATAT [CACACA_site4601]	11.6 ± 0.89
CTTTAACCTTTTTATTGTACTTTTAATATTTTAAAA [XGTACX_site4457]	11.4 ± 0.86
TTTTTTTTTTTTTTTACACACATTTGAATAACTTTA [CACACA_site6810]	9.75 ± 0.34
AGATAAAATAAATACACACACATAAATACGTACAAA [CACACA_site4739]	11.7 ± 0.74
AACATATAAATGATATGTACACACATTTATATATAT [XGTACX_site7364]	11.4 ± 0.53
TATATTTGTGCGTGTACACATTTGAAAAAATATATA [CACACA_site5079]	11.6 ± 0.88
AAAATAATATATGTATGTACACAATTATTTATAAGT [XGTACX_site7267]	11.5 ± 0.89
TATTTTGTTCTTTCCACACACAAATACATATATTGT [CACACA_site4071]	10.3 ± 0.24
CAACATTTATATTTTACACACATCATTTAAGCGCTT [CACACA_site992]	10.09 ± 0.078
TATAAATATAAATATACACACATATATTTATTTATA [CACACA_site6890]	9.645 ± 0.078
TATACTTTATATATTTTGTATATATATTTTTTTTAT [TGCATGCA_negctrl_site530]	9.645 ± 0.035

Reference: the supplement of paper PMC11417369
